# Results from PubChem BioAssay.
# Calls of active or inactive are those of the source.
# What was measured:
# [1] = molecular target: Albumin (Bos taurus) (UniProt P02769); experiment: bovine serum albumin binders on microarray, profiling panel, artefact control for SMM control protein annotation, biochemical, small-molecule microarray, Alexa647 label, 635/667 nm fluorescence (AID 1118); conditions: BSA-A647 binding, fluorescence 635 nm, higher = more signal;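 also: score merges 667 nm emission intensity and signal-to-noise per printed compound spot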
# Chain of Albumin (Bos taurus) (P02769 whole entry, looked up): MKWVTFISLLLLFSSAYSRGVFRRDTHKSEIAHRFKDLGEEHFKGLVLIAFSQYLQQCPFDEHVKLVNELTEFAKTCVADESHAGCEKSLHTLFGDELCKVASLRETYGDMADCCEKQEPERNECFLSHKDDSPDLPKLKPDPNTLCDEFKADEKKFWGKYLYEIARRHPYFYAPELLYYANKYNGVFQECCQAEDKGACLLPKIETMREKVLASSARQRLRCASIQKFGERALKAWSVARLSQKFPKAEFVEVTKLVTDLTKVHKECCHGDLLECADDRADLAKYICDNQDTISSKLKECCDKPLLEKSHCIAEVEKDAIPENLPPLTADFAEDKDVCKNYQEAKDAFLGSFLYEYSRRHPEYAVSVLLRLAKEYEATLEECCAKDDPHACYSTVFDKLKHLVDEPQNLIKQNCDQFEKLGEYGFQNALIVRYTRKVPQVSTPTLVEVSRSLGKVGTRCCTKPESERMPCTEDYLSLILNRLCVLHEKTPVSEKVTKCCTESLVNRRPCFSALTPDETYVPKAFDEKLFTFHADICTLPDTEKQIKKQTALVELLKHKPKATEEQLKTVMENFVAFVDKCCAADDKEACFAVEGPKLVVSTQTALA
# [2] = small-molecule microarray binders of probe aXIP, primary screen, biochemical, NeuroSMM set, 635/667 nm fluorescence (AID 1119); conditions: higher = more signal, called active from +8 up or from −8 down;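 also: probe is the protein aXip251-270 applied at 1 µg/mL to compound-printed slides; binding of probe to printed compounds measured as 667 nm fluorescence plus signal to noise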
# [3] = small-molecule binders of probe aNOTCH3, primary screen, biochemical, small-molecule microarray, 635/667 nm fluorescence (AID 1120); conditions: higher = more signal;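 also: probe is a biotin-tagged antibody raised against NOTCH3 rather than NOTCH3 protein; score merges spot fluorescence near 667 nm with spot signal to noise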
# [4] = small-molecule binders of probe aNOTCH2, primary screen, biochemical, small-molecule microarray, 635/667 nm fluorescence (AID 1121); conditions: higher = more signal;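 also: score merges feature fluorescence read at 667 nm with its signal to noise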
# [5] = molecular target: Carbonic anhydrase 2 (Homo sapiens) (UniProt P00918); experiment: CAII small-molecule binders, profiling panel, biochemical, small-molecule microarray, Alexa647-labelled CAII (AID 1122); conditions: CAII-A647 binding fluorescence, higher = more signal
# [6] = COS7 lysate on small-molecule microarray, probe aHis, 635 nm (AID 1123); conditions: COS7 cell lysate, fluorescence, higher = more signal;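 also: z-score combines 667nm fluorescence intensity with signal-to-noise per printed compound spot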
# [7] = compound binding in COS7 lysate, probe aLAP1, primary screen, cell lysate, small-molecule microarray (AID 1124); conditions: probe aLAP1, fluorescence, higher = more signal;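 also: lysate comes from COS7 cells expressing LAP1 and is applied at 0.3 µg/mL; score merges spot fluorescence near 667 nm with signal-to-noise over triplicate slides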
# [8] = test system: Sam68 (KHDRBS1); experiment: Sam68 small-molecule binders, primary screen, biochemical, small-molecule microarray, 635 nm fluorescence (AID 1125); conditions: small-molecule microarray binding, higher = more signal;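 also: score merges 667 nm channel intensity with signal to noise over triplicate slides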
# [9] = test system: Chordin-like protein 2 (CHRDL2); experiment: CHRDL2 small-molecule binders, primary screen, biochemical, small-molecule microarray, 635 nm fluorescence (AID 1126); conditions: small-molecule microarray binding, fluorescence 635 nm; higher = more signal;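 also: printed compound slides probed with Chrdl2 protein at 4 µg/mL for 1 h at 4 C; score merges 667 nm emission intensity with signal to noise over three replicate slides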
# [10] = molecular target: Concanavalin-A (Canavalia ensiformis) (UniProt P02866); experiment: ConA small-molecule binders, primary screen, artefact control for SMM control protein annotation, biochemical, small-molecule microarray, Alexa647 label, 635 nm (AID 1127); conditions: ConA-A647 binding fluorescence, higher = more signal;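 also: z combines 667 nm emission intensity with signal-to-noise across three replicate slides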
# Chain of Concanavalin-A (Canavalia ensiformis) (P02866 whole entry, looked up): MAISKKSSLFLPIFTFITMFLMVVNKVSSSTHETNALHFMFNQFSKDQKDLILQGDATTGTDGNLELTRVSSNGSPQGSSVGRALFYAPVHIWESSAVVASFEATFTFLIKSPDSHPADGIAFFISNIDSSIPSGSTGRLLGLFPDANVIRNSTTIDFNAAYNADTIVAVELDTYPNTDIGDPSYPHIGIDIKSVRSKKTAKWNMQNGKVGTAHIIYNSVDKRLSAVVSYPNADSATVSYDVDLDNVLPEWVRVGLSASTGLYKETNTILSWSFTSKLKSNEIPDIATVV
# [11] = anti-His antibody binders, primary screen, artefact control for SMM control protein annotation, biochemical, small-molecule microarray, 635 nm fluorescence (AID 1128); conditions: anti-His Alexa647 antibody binding, higher = more signal;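 also: score merges feature fluorescence with signal-to-noise for each printed compound spot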
# [12] = test system: Human papillomavirus type 1a E7 protein (residues 1-88); experiment: HPV1a E7 small-molecule binders, primary screen, biochemical, small-molecule microarray, residues 1-88, 635 nm (AID 1129); conditions: small-molecule microarray binding, fluorescence 635 nm; higher = more signal
# [13] = molecular target: Focal adhesion kinase 1 (Homo sapiens) (UniProt Q05397); experiment: small-molecule microarray binders of FAK, primary screen, biochemical, 635/667 nm fluorescence, BSA, DTT (AID 1130); conditions: PTK2 binding, 635 nm fluorescence, higher = more signal;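 also: composite of spot emission at 667 nm and signal to noise over triplicate slides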
# Chain of Focal adhesion kinase 1 (Homo sapiens) (Q05397 whole entry, looked up): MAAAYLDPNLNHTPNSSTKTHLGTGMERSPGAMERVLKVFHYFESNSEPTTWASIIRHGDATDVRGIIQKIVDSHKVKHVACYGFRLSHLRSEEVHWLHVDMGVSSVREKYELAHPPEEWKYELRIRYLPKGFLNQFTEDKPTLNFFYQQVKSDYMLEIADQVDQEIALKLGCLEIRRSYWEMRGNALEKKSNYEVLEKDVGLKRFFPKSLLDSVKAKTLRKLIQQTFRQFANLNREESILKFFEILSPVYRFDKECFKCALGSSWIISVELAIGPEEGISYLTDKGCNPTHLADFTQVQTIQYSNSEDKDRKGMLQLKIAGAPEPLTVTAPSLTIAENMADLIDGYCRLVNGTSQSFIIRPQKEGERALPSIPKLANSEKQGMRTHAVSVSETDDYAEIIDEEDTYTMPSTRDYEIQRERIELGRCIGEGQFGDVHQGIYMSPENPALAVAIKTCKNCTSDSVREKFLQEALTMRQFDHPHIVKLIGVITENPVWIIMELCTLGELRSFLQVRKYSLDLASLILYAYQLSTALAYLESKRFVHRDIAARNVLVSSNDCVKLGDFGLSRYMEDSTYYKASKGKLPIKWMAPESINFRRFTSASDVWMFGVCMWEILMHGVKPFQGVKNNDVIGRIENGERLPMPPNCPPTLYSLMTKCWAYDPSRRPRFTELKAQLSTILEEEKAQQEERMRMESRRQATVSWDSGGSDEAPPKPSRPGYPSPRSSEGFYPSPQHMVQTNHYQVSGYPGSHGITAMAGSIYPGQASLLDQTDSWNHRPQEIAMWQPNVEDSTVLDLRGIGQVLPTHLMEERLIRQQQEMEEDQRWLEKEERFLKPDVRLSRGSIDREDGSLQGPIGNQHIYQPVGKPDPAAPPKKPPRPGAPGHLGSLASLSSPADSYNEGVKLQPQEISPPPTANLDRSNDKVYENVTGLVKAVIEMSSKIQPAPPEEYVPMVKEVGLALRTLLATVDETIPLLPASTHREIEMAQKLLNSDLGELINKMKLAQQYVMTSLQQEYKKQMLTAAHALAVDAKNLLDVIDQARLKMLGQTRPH
# [14] = test system: Fibrinogen (Alexa647-labelled); experiment: fibrinogen binders on compound microarrays, profiling panel, artefact control for SMM control-protein annotation, biochemical, small-molecule microarray, 635/667 nm fluorescence (AID 1131); conditions: fibrinogen-A647 binding fluorescence, higher = more signal;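 also: z-score merges 667 nm fluorescence with per-spot signal-to-noise over triplicate slides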
# [15] = molecular target: Follistatin (Homo sapiens) (UniProt P19883); experiment: follistatin binders on small-molecule microarrays, primary screen, biochemical, small-molecule microarray, 635/667 nm fluorescence (AID 1132); conditions: FST binding, 635 nm fluorescence, higher = more signal
# Chain of Follistatin (Homo sapiens) (P19883 whole entry, looked up): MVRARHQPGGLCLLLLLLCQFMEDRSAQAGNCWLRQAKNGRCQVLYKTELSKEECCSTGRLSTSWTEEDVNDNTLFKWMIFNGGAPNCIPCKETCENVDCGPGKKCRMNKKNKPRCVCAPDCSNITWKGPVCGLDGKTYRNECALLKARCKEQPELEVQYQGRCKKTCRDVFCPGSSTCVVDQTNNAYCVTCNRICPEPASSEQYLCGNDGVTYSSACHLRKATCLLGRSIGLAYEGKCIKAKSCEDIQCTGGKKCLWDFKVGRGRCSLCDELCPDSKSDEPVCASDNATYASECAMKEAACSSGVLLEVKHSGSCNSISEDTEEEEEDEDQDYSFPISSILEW
# [16] = molecular target: Fibroblast growth factor 2 (Homo sapiens) (UniProt P09038); experiment: FGF2 binders on small-molecule microarrays, primary screen, biochemical, small-molecule microarray, 635/667 nm fluorescence (AID 1133); conditions: small-molecule microarray binding, FGF2, fluorescence 635/667; higher = more signal
# Chain of Fibroblast growth factor 2 (Homo sapiens) (P09038 whole entry, looked up): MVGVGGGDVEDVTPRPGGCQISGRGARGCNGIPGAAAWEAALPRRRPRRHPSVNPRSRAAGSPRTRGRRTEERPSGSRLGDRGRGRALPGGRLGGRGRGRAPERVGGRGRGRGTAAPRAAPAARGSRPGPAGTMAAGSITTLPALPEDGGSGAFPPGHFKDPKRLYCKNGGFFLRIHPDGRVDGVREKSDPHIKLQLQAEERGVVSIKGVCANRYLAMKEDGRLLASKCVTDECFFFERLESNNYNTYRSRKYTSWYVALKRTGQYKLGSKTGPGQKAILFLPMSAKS
# [17] = mitochondrial membrane potential change in A549 cells, profiling panel, cell-based, JC-1 fluorescence, basal, 24 h, 100 nL (AID 1138); conditions: higher = more signal;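 also: A549 lung adenocarcinoma cells under basal conditions with no added stimulus; test concentration not given here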
# [18] = test system: Lefty1; experiment: Lefty1 binders on small-molecule microarrays, primary screen, biochemical, small-molecule microarray, 635/667 nm fluorescence (AID 1139); conditions: small-molecule microarray binding, fluorescence 635/667; higher = more signal
# [19] = test system: wheat germ agglutinin (Triticum aestivum), Alexa647-labelled; experiment: wheat germ agglutinin binders on compound microarrays, profiling panel, artefact control for SMM control-protein annotation, biochemical, small-molecule microarray, 635/667 nm fluorescence (AID 1140); conditions: WGA-A647 binding, 635 nm fluorescence, higher = more signal;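 also: score merges 667 nm feature emission with signal to noise over triplicate slides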
# [20] = molecular target: Luciferin 4-monooxygenase (Photinus pyralis) (UniProt P08659); experiment: firefly luciferase enzyme inhibitors, primary screen, biochemical, luminescence, purified enzyme, 2006 set (AID 1141); conditions: SteadyGlo luminescence, 30 min, higher = more signal, called active from +8 up or from −8 down;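 also: cell-free assay with purified firefly luciferase at 100 ng per well in PBS; test concentration not given here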
# Chain of Luciferin 4-monooxygenase (Photinus pyralis) (P08659 whole entry, looked up): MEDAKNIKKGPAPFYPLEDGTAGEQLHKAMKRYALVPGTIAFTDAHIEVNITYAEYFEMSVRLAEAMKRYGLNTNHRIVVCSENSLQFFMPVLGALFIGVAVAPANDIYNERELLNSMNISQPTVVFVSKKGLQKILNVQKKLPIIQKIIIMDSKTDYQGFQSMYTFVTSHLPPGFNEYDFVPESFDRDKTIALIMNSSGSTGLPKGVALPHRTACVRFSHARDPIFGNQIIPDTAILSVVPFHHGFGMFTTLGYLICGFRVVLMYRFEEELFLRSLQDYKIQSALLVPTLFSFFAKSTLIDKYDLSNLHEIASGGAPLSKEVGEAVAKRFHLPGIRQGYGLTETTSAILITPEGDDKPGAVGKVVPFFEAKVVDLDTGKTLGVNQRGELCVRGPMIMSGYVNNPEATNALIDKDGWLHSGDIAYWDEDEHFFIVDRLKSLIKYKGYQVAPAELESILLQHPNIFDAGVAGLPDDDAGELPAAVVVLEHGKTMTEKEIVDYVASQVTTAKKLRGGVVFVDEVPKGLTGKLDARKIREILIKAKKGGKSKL
Structure (SMILES),composite z-score [1],composite Z-score [2],composite z-score [3],composite z-score [4],composite z-score [5],composite z-score [6],composite z-score [7],composite z-score [8],composite z-score [9],composite z-score [10],composite z-score [11],composite z-score [12],composite z-score [13],composite z-score [14],composite z-score [15],composite z-score [16],z-score [17],composite z-score [18],composite z-score [19],z-score [20]
COC(=O)[C@H](C)NC(=O)CCC1CC(OC(=O)NCc2cccc3ccccc23)CC2(CCCC(COC(=O)NCCc3ccccc3OC)O2)O1 (stereo not given in full),0.707,-0.18 (inactive),0.0893,-0.185,0.548,1.06,-0.557,1.3,0.409,0.917,1.13,1.18,0.656,0.661,0.941,0.544,-0.358,0.89,0.316,0.603 (inactive)
COCCNC(=O)OCC1CCCC2(CC(OC(=O)NCc3cccc4ccccc34)CC(CCC(=O)N[C@@H](C)C(=O)OC)O2)O1 (stereo not given in full),0.0307,0.59 (inactive),-0.0362,-0.14,0.262,1.12,-0.107,1.3,0.665,1.03,0.522,1.13,-0.208,0.912,0.728,1.04,0.609,0.42,0.598,0.396 (inactive)
CO[C@H]1COC(=O)[C@H](CCSC)NC(=O)CC=C[C@@H](C)[C@H](OC)COC(=O)[C@@H](OCc2ccccc2)C=C[C@@H]1C,-0.798,1.04 (inactive),-0.043,-0.153,-0.173,-0.919,0.0916,0.835,1.45,-0.257,0.657,0.116,-0.0918,-0.84,1.23,0.689,-1.19,1.3,-0.36,1.28 (inactive)
CCOC(=O)CCN1C(=O)[C@H]2[C@@H]3C(=CC[C@H]2C1=O)C(=O)[C@H]1O[C@H]1[C@H]3O,0.375,-0.342 (inactive),-0.313,-0.146,0.534,-0.774,0.0946,-0.728,-0.23,-0.666,-0.705,-0.307,-0.336,-0.476,-1.02,-0.858,0.736,-0.762,0.243,-1.04 (inactive)
COC(=O)CC=C[C@@H](C)[C@@H](C=NOC[C@@H](O)COCc1ccco1)NS(=O)(=O)c1ccc(C)cc1,-1.17,-0.553 (inactive),-0.169,-0.0854,-0.485,-1.36,-0.504,-0.866,1.52,-2.76,0.13,-1.94,-0.432,-1.03,1.29,0.542,-0.383,0.915,-0.681,0.167 (inactive)
O=C1C[C@H](c2ccccc2)[C@H](c2ccc(Br)cc2)O1,0.275,0.372 (inactive),-0.182,-0.117,-0.202,-0.652,-1.07,-0.179,0.143,-0.394,0.443,-0.374,0.718,-0.233,-0.126,-0.0946,-0.421,0.0985,-0.236,-1.8 (inactive)
CC(CCC(=O)OC[C@H]1O[C@H](C#Cc2ccccc2)C=C[C@@H]1Oc1ccc(C)cc1)=NOC(C)CN1CCCc2nc(C)c(C)cc21 (stereo not given in full),0.412,-0.266 (inactive),-0.0647,-0.0793,-0.0994,1.12,-0.114,1.14,0.281,0.924,1.09,0.886,0.659,0.564,0.686,0.507,0.238,0.596,0.418,0.0139 (inactive)
CCOC(=O)[C@H](CC(C)C)NC(=O)CCC1CC(OC(=O)NCc2ccc3c(c2)OCO3)CC2(CCCC(COC(=O)NCc3ccccc3)O2)O1 (stereo not given in full),0.646,1.09 (inactive),-0.226,-0.146,0.198,1.25,-0.118,1.19,0.161,1.01,0.333,0.946,0.0786,0.926,0.659,0.495,-0.0369,1.03,0.786,0.976 (inactive)
CCCNC(=O)OC[C@H]1O[C@H](CCON=C[C@@H](NS(=O)(=O)c2ccc(C)cc2)[C@H](C)C=CCC(=O)OC)C=C[C@@H]1Oc1ccc(OC)cc1,-0.413,-0.385 (inactive),0.0961,-0.0158,-0.437,-0.192,-0.0407,0.0713,0.16,-1.46,-0.114,0.136,0.459,0.0865,-0.0546,-0.102,0.188,0.0275,0.391,-0.21 (inactive)
CCOC(=O)[C@H](Cc1ccccc1)NC(=O)CCC1CC(OC(=O)NCc2cccc3ccccc23)CC2(CCCC(COC(=O)NCCc3ccc(Cl)cc3)O2)O1 (stereo not given in full),0.278,-0.413 (inactive),-0.296,-0.203,0.349,0.37,-0.126,1.08,0.253,1.03,0.486,0.791,0.222,0.78,0.461,0.344,-0.243,0.414,0.556,1.36 (inactive)
O=C1[C@H]2[C@H]3[C@H](O)[C@H](O)CC(=NOC[C@@H](O)COCc4ccco4)[C@@H]3CC[C@H]2C(=O)N1Cc1ccc2c(c1)OCO2,0.29,0.564 (inactive),-0.127,-0.148,-0.307,-0.0845,0.123,0.275,1.54,-0.19,-0.133,-0.499,-0.347,-0.952,1.35,1.56,0.96,0.793,-0.63,-0.0365 (inactive)
